# Rows were chosen to be rich in hits. Some 2.9% of all compounds tested hit in one or more screens of this group.
# PAFAH1B2 inh – PAFAH1B2 enzyme inhibitors, primary screen, biochemical, fluorescence polarization, human; Platelet-activating factor acetylhydrolase IB subunit alpha2 (Homo sapiens), P68402; recombinant PAFAH1B2, FP-rhodamine activity probe; inhibition, % at 3.39 µM; 340,000 tested, 1.2% active;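 active = inhibition above the mean of all tested compounds plus 3 SD, cut at about 24% in these data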;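 also: 0% = enzyme with DMSO and 100% = wells lacking PAFAH1B2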
# PAFAH2 inh – PAFAH2 enzyme inhibitors, primary screen, biochemical, fluorescence polarization, human; 340,000 tested, 0.99% active; recombinant PAFAH2, FP-rhodamine activity probe; Platelet-activating factor acetylhydrolase 2, cytoplasmic (Homo sapiens), Q99487; AID 492956, 2010; inhibition, % at 3.39 µM;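 active = inhibition above the mean over all tested compounds plus 3 SD, cut at about 30% in these data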;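 also: inhibitors block probe labeling of enzyme so polarization drops; 0% = enzyme with DMSO and 100% = wells lacking PAFAH2 protein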
# PAFAH1B3 FP inh – PAFAH1B3 enzyme inhibitors, primary screen, biochemical, fluorescence polarization, human | AID 492972, 2010 | Platelet-activating factor acetylhydrolase IB subunit alpha1 (Homo sapiens), Q15102 | 340,000 tested, 0.28% active | inhibition, % at 3.39 µM | recombinant PAFAH1B3, FP-rhodamine probe;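 active = inhibition above the screen-wide average of all tested compounds plus 3 SD, cut at about 25% in these data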;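 also: 0% = enzyme with DMSO only and 100% = wells lacking PAFAH1B3 protein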
# pPAFAH FP inh – pPAFAH enzyme inhibitors, primary screen, biochemical, fluorescence polarization, human. recombinant pPAFAH, FP-rhodamine probe fluorescence polarization. inhibition, % at 3.39 µM. 330,000 tested, 1.5% active. AID 463082, 2010;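 active = inhibition above the mean inhibition across the screen plus 3 SD, cut at about 25% in these data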;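 also: inhibitors block binding of the rhodamine activity-based probe so polarization drops; 0% = enzyme with DMSO and 100% = wells lacking pPAFAH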
# Target sequence (Q13093 whole entry, looked up): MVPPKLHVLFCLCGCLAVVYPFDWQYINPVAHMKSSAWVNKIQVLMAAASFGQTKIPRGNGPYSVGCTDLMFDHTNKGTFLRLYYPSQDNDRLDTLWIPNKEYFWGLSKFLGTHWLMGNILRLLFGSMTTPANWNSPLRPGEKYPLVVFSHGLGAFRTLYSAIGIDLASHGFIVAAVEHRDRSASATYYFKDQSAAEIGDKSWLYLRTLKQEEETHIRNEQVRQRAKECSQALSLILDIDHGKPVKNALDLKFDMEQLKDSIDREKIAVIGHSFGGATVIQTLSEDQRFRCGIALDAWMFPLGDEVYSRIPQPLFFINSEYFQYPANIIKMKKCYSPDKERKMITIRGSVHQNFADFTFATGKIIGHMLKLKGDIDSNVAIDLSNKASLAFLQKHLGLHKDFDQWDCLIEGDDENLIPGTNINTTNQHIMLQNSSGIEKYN
# LYPLA1 inh – LYPLA1 inhibitors, primary screen, counter-screen for PME1 inhibitor project, biochemical, fluorescence polarization, FP-Rh probe ABPP. Acyl-protein thioesterase 1 (Homo sapiens), O75608. recombinant LYPLA1. inhibition, % at 5.9 µM. 320,000 tested, 0.16% active. AID 2174, 2009;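 active = inhibition above the mean of all tested compounds plus 3 SD, set per campaign, cut at about 14% in these data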;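 also: inhibitors block serine hydrolase probe labeling of LYPLA1 so polarization falls; 0% = enzyme with DMSO and 100% = wells lacking LYPLA1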
# LYPLA2 counter – LYPLA2 inhibitors, primary screen, counter-screen for PME1 inhibitor project, biochemical, fluorescence polarization, FP-Rh probe ABPP. 320,000 tested, 0.38% active. inhibition, % at 5.9 µM. Acyl-protein thioesterase 2 (Homo sapiens), O95372. recombinant LYPLA2;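 active = inhibition above the screen-wide mean plus 3 SD, limit set per campaign, cut at about 26% in these data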;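 also: 0% = LYPLA2 with DMSO and 100% = wells lacking LYPLA2 enzyme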
# An asterisk follows results filed as active; . = no result shown.
SMILES,PAFAH1B2 inh,PAFAH2 inh,PAFAH1B3 FP inh,pPAFAH FP inh,LYPLA1 inh,LYPLA2 counter
CN(C)C1(CNC(=O)CC(NC(=O)c2ccccc2Cl)c2ccccc2)CCCCC1 (stereo unspecified),1,-2,-2,-1,1,2
CC(Oc1ccc2c3c(c(=O)oc2c1)CCCC3)C(=O)NCC1CCC(C(=O)O)CC1 (stereo unspecified),6,-3,2,5,-3,-4
O=C(O)COc1ccccc1-c1nc(-c2ccccc2)c(-c2ccccc2)[nH]1,36*,18,6,15,-2,-1
CCN(c1ccccc1)S(=O)(=O)c1ccc(OC)c(NS(=O)(=O)c2cccs2)c1,30*,4,0,10,4,-2
O=C(Cn1cnc2scc(-c3cccc([N+](=O)[O-])c3)c2c1=O)NCc1ccco1,-4,18,4,26*,-4,2
CCOC(=O)c1sc2nc(C)nc(SCC(=O)NC(C)CCc3ccccc3)c2c1C (stereo unspecified),-2,-1,0,-1,-4,-5
Cc1c(OCC(=O)N[C@@H](CSCc2ccccc2)C(=O)O)ccc2c3c(c(=O)oc12)CCC3,24*,13,2,.,.,.
COc1ccc(Cl)cc1S(=O)(=O)N1CCC(C(=O)NCc2ccco2)CC1,-3,12,-5,4,2,5
CCc1ccc(N2CC(C)Cn3c2nc2c3c(=O)[nH]c(=O)n2C)cc1 (stereo unspecified),6,6,0,34*,1,-5
CCOc1ccccc1C(=O)NCC(=O)NCCSc1ccc(Br)cc1,28*,-4,4,.,.,.
CCCCN(CCCNC(=O)C1CCN(S(=O)(=O)CC)CC1)c1ccccc1,3,5,-2,28*,1,2
Cn1cc([N+](=O)[O-])c(C(=O)N/N=C\c2c[nH]c3ccccc23)n1,-1,3,5,-1,2,5
CCC1=NNc2cccc3c(OC)ccc1c23,.,.,.,48*,7,10
CC(C)c1ccc(NC(=O)c2cc(S(=O)(=O)NCC3COc4ccccc4O3)ccc2F)cc1 (stereo unspecified),-19,-49,-24,-11,-36,-61
CCOC(=O)c1ccc(NC(=O)CSc2nnnn2C2CCCCC2)cc1,2,-12,-2,6,-4,-5
COc1cc(OC)cc(C(=O)NNC(=O)c2cc3ccccc3cc2O)c1,6,5,18,.,.,.
Cc1ccc(S(=O)(=O)NCC(=O)OCCOc2ccc(Br)cc2)cc1,30*,-2,12,13,.,.
Cn1c2ccccc2c2cc(/C=N/NC(=O)c3ccc(O)cc3O)ccc21,23,-22,33*,31*,-14,-18
CC1CCc2c(sc(NC(=O)c3cccn3C)c2C(N)=O)C1 (stereo unspecified),-5,5,3,29*,.,.
Cc1ccnc(NCc2cccc3ccccc23)c1,-2,10,8,-5,0,3
Cc1ccc(NS(=O)(=O)c2ccc(NC(=O)c3ccccc3C(=O)O)cc2)cc1C,.,.,.,26*,0,-3
Cc1cc(C)nc(SCc2nnc(SCC(=O)Nc3nccs3)n2Cc2ccco2)n1,-2,-3,3,5,-1,8
COC(=O)c1ccccc1S(=O)(=O)N1CCC(C(=O)NC2CCCCC2)CC1,6,9,-1,-3,4,2
Cc1nnc(SCC(=O)N(Cc2ccccc2)C(C)(C)C)[nH]c1=O,25*,4,7,0,0,-1
Cc1ccc(NC(=O)COC(=O)C2=COCCO2)c([N+](=O)[O-])c1,3,3,6,4,-2,-5
SMILES,PAFAH1B2 inh,PAFAH2 inh,PAFAH1B3 FP inh,pPAFAH FP inh,LYPLA1 inh,LYPLA2 counter
C/C(CC(=O)Nc1ccc(N(C)C)cc1)=N\NC(=O)c1ccc(C(C)(C)C)cc1,9,37*,10,5,-4,1
Cc1ccc(CNC(=O)c2ccc(Cl)cc2[N+](=O)[O-])cc1,5,-2,6,-3,1,-4
CC(=O)Nc1cc(Cl)c(N=Cc2ccc(O)cc2O)cc1Cl,1,-11,5,41*,-9,-12
CC(C)(C)SCCNS(=O)(=O)c1ccc(Cl)cc1,.,.,.,31*,0,-3
COc1cc(/C=N/NC(=O)c2ccc(COc3ccccc3Cl)o2)cc(Br)c1O,3,-1,13,32*,0,-1
O=C1NCCOC(=O)[C@H](Cc2ccc(F)cc2)C/C=C\C[C@H]1CC(=O)N(CCO)Cc1ccccc1,30*,0,4,7,.,.
COc1ccc(NS(=O)(=O)c2cccc(C(=O)NNC(=O)CNC(=O)c3ccccc3)c2)cc1,-2,-1,5,28*,1,2
COc1ccc(OCCCC(=O)N2CCN(S(=O)(=O)c3cccc(F)c3)CC2)cc1,6,-4,1,8,1,2
Cc1cc(N(C)C)nc(SC(C)C)n1,4,2,3,-2,4,1
CC(=O)N1c2ccc(S(=O)(=O)NCCc3ccc(Cl)cc3)cc2CC1C (stereo unspecified),16,-2,-3,30*,-2,-1
COc1ccccc1N1CCN(C(=O)CCN2C(=O)c3cccc4cccc(c34)C2=O)CC1,3,0,4,5,1,0
O=C(NC1CCCCC1)c1ccc2c(c1)OCO2,4,-3,14,4,0,8
C#CCNc1cc(-c2ccccc2)nc2ncnn12,3,-31,5,3,3,3
CCOC(=O)C1CN(S(=O)(=O)c2ccc(Cl)cc2)c2cc(S(=O)(=O)CC)ccc2O1 (stereo unspecified),.,.,.,4,-1,4
O=S(=O)(Nc1ccc(F)cc1)c1ccc(NC(=S)Nc2ccccc2)cc1,-2,2,2,25*,-5,-2
COc1ccc(S(=O)(=O)NCCC(=O)NCc2ccc(F)cc2)cc1,4,-2,5,0,1,4
COC/C=C/C1=CC2=CC(=O)C(C)(OC(=O)c3cnc4ccccc4n3)C(=O)C2=CN1CCCCO (stereo unspecified),-5,8,2,7,-2,3
CN(C)S(=O)(=O)c1ccc(Cl)c(NC(=O)COC(=O)CCC2CCCCC2)c1,5,38*,2,25*,.,.
Cc1oc(C)c2c(=O)ccc3c(c12)OC(N)=C(C#N)C3c1ccc(F)cc1 (stereo unspecified),-2,1,-3,32*,0,5
Cc1ccc(S(=O)(=O)N/N=C/c2cccc([N+](=O)[O-])c2)cc1,4,1,13,0,-2,4
Nc1cc(C(=O)O)ccc1Nc1ccccc1,0,2,9,27*,-2,-4

# Screening data deposited in PubChem by The Scripps Research Institute Molecular Screening Center.
